Hits are enriched below; roughly 9.9% of the tested compounds scored in any of these assays.
MCF10A rereplic: induces DNA re-replication in MCF 10a normal breast cells | AID 624296 | MCF 10A DNA re-replication, Hoechst nuclear intensity, 48 h | Potency, µM (titrated, usually from 46.1 µM), actives largely listed as activators | 350,000 tested, 2.9% active; note: nearly all actives have a fitted effect of over 50% in size
KB-3-1 cytotox: KB-3-1 parental cell cytotoxicity; 400,000 tested, 1.4% active; KB-3-1 viability, CellTiter-Glo ATP luminescence, 72 h; Potency, µM (titrated, usually from 46.1 µM), most hits filed as cytotoxic; note: nearly all actives have a fitted effect of over 60% in size
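Cytotoxicity measured as CellTiter-Glo luminescence after 72 h at 37 C. Compound titrations were pinned onto drug-naive KB-3-1 parental adenocarcinoma cells grown in DMEM with 10% FBS, and normalized data fitted to concentration-response curves.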
KB-V1 MDR tox: kills drug-selected multidrug resistant KB-V1 cells; 400,000 tested, 3.4% active; KB-V1 MDR cells viability, CellTiter-Glo, 72 h; Potency, µM (top dose mostly 46.1 µM), most hits filed as cytotoxic; note: nearly all actives have a fitted effect of over 60% in size
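KB-V1 cells (P-gp-expressing MDR subline of KB-3-1) in phenol-red-free DMEM with 10% FBS were exposed to library compounds over a concentration series for 72 h at 37 degrees C. Viability read by CellTiter-Glo luminescence; concentration-effect curves fitted after normalization.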
IL-1B inflam inh: inflammasome signaling inhibition, IL-1 beta readout | 360,000 tested, 4.7% active | THP-1 LPS/ATP IL-1B secretion, AlphaLISA, 16 h; active compounds read low | AID 743279 | activity change, % at 57.5 µM; in the data active = activity change below about -50%; inconclusive = mostly about -30% to -49%
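THP-1 cells pretreated 1 hr with compounds (up to 57.5 uM final), then stimulated with LPS (250 ng/mL final) plus ATP (1.25 mM final); secreted IL-1B measured by AlphaLISA after 16 hr, decreased signal indicating inhibition.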
SW480 rerep: induces DNA re-replication in SW480 colon adenocarcinoma cells; SW480 DNA re-replication, Hoechst DNA content imaging, 48 h; Potency, µM (top dose mostly 46.1 µM), usual class: activators; 340,000 tested, 1.8% active; note: nearly all actives have a fitted effect of over 55% in size
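250 cells/well; 23 nL cpd via pin tool; 48 hr, 37 C, 5% CO2; Hoechst 40 min; imager read of total nuclear intensity, ex 405/em 500-530 nm.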
Large screens that a line does not name were inactive. Unless noted, calls come from the whole dose curve; as a rule, active = well fitted curve in the direction sought with a large enough effect; inconclusive = small, poorly fitted or top-dose-only effect, or another doubt; inactive = no such curve, though single readings can be large; an effect the other way counts as inactive or inconclusive.

C=CCn1c(Oc2ccc(C=O)cc2OCC)nc2c1c(=O)n(C)c(=O)n2C	none
Cc1ccc2sc(C)[n+](CCO)c2c1	IL-1B inflam inh -71
Clc1ccc(CCNc2nc3ccccc3s2)cc1	MCF10A rereplic inconclusive
Cc1ccc2cccc(OCCCOc3ccccc3F)c2n1	MCF10A rereplic 13µM, IL-1B inflam inh -56, SW480 rerep inconclusive
Cc1nc2c3cc(Cl)ccc3n(CCN3CCCCC3)c2s1	MCF10A rereplic 18.4µM, SW480 rerep 14.6µM
O=C(/C=C/NCc1cccnc1)c1ccc(-c2ccccc2)cc1	MCF10A rereplic inconclusive
COc1ccc(CCNC(=O)c2ccc3c(c2)CCN3S(=O)(=O)c2ccc(C)cc2)cc1	KB-V1 MDR tox inconclusive (no result: MCF10A rereplic, IL-1B inflam inh, SW480 rerep)
CC(C)CCNC(=O)C1CCN(c2nc3ccccc3o2)CC1	KB-3-1 cytotox inconclusive, KB-V1 MDR tox 13µM
COC(=O)/C=C1\N/C(=N\c2nc(C)cc(C)n2)N(c2ccc(C)c(C)c2)C1=O	none
COc1ccccc1-c1nnc2sc(-c3cc4ccccc4o3)nn12	MCF10A rereplic 2.9µM, KB-3-1 cytotox 0.52µM, KB-V1 MDR tox inconclusive, SW480 rerep 2.6µM
COC(=O)[C@@]12C[C@@H](CC(=O)N3CCC(c4ccccc4)CC3)C(=O)N(Cc3cccc4ccccc34)C1=CCC(C)(C)C2	none (no result: MCF10A rereplic, SW480 rerep)
CCN1CCN(c2oc(-c3ccco3)nc2C#N)CC1	none
Cc1ccc2cc(C3CC(c4ccco4)=NN3S(=O)(=O)c3ccccc3)c(Cl)nc2c1 (stereo not drawn)	KB-3-1 cytotox inconclusive
Cc1ccc(-n2c(O)c(/C=N/Nc3ccc(S(=O)(=O)N4CCOCC4)cc3[N+](=O)[O-])c3ccccc3c2=O)c(C)c1	MCF10A rereplic inconclusive, KB-V1 MDR tox inconclusive, IL-1B inflam inh -65, SW480 rerep inconclusive
Cc1cnc(C(=O)N(c2ccccc2)C(c2ccccc2)c2nc3ccccc3[nH]2)cn1 (stereo not drawn)	none (no result: MCF10A rereplic, SW480 rerep)
O=C1/C(=C\c2ccc(O)c(O)c2)SC(=S)N1Cc1ccccc1	KB-3-1 cytotox inconclusive, KB-V1 MDR tox inconclusive, IL-1B inflam inh -87, SW480 rerep inconclusive
COc1ccc(NC(=O)Cc2ccc(C)cc2)cc1S(=O)(=O)N1CCCCC1	KB-V1 MDR tox inconclusive
Cc1ccc(N(C(=O)Cn2nnc(-c3ccc(C)o3)n2)C(C(=O)NC2CCCC2)c2ccncc2)cc1 (stereo not drawn)	none
COCCn1c(-c2ccc(OC)cc2)cnc1SCC(=O)Nc1cccc2ccccc12	KB-V1 MDR tox 7.3µM
COc1ccccc1/C=N/n1c(N)c(C(=O)NC2CCCCC2)c2nc3ccccc3nc21	MCF10A rereplic 10.3µM, SW480 rerep 4.11µM
COCCNC(=O)C1(C)CCCN(C(=O)Cc2ccc3ccccc3c2)C1 (stereo not drawn)	none (no result: MCF10A rereplic, SW480 rerep)
CN(Cc1nc2ccccc2c(=O)[nH]1)C(=O)c1ccc(S(=O)(=O)N(C)C)cc1	none
COC(=O)c1ccc(-c2nc3ccccc3[nH]2)cc1	KB-3-1 cytotox inconclusive, KB-V1 MDR tox 18µM (no result: SW480 rerep)
CC1=C(C(=O)Nc2ccccc2)C(c2ccc(C)o2)n2c(s/c(=C/c3ccccc3)c2=O)=N1 (stereo not drawn)	MCF10A rereplic 15µM, IL-1B inflam inh inconclusive
O=C1CCCC2=C1C1(CCCC1)N=C(Nc1nc3cc(Cl)ccc3o1)N2	KB-V1 MDR tox inconclusive (no result: MCF10A rereplic, IL-1B inflam inh, SW480 rerep)
Cc1csc(SC(C)c2nc3scc(-c4ccccc4)c3c(=O)[nH]2)n1 (stereo not drawn)	MCF10A rereplic inconclusive, KB-3-1 cytotox inconclusive, KB-V1 MDR tox 9.2µM
Cc1ccc(-c2nnc(Nc3ccc(O)cc3)c3ccccc23)cc1S(=O)(=O)NC(C)(C)CO	none (no result: MCF10A rereplic, IL-1B inflam inh, SW480 rerep)
COC(=O)C(C)Oc1ccc(-c2nccc(-c3ccccn3)n2)cc1 (stereo not drawn)	none
O=C(NC(=S)Nc1ccc2oc(=O)ccc2c1)c1cccc(Cl)c1	none
Cc1cccc(C)c1-c1ccc(CN2C(CC(C)C)C(=O)N(Cc3cn(CCO)nn3)CCS2(=O)=O)cc1 (stereo not drawn)	MCF10A rereplic inconclusive, IL-1B inflam inh -56.7
Cc1cc(OCC(=O)NCC(c2cccs2)N2CCOCC2)ccc1C(C)C (stereo not drawn)	IL-1B inflam inh -57
O=C(CO)c1c[nH]c2ccccc12	KB-3-1 cytotox inconclusive (no result: MCF10A rereplic, IL-1B inflam inh, SW480 rerep)
Cc1nonc1OCCNC(=O)C12CC3CC(CC(C3)C1)C2	KB-V1 MDR tox 23.1µM, SW480 rerep inconclusive
COc1ccc(N2C(=O)C(CC(N)=O)N(NC(=O)CCc3ccccc3)C2=O)cc1 (stereo not drawn)	KB-V1 MDR tox inconclusive
C=CCNCc1cccn1-c1sc2c(c1C#N)CCCC2	none
Cc1ccccc1C(=O)OCC(=O)Nc1cccc(S(=O)(=O)N2CCCCC2)c1	none (no result: MCF10A rereplic, SW480 rerep)
COc1ccc(C(=O)Nc2ccc(NC(=O)Cc3ccccc3)cn2)cc1	none
O=C(O)c1ccc(COc2ccc3ccccc3c2/C=C2/NC(=O)N(c3ccccc3)C2=O)cc1	SW480 rerep inconclusive
C#CCOc1ccc(/C=C2\SC(=S)N(Cc3cccnc3)C2=O)cc1	MCF10A rereplic 21µM, KB-3-1 cytotox 21µM, KB-V1 MDR tox inconclusive, SW480 rerep 15µM
O=C(CC1C(=O)NCCN1Cc1cccc(Oc2ccccc2)c1)NCCc1cnccn1 (stereo not drawn)	IL-1B inflam inh inconclusive, SW480 rerep 3.3µM
CCCCN(C)S(=O)(=O)c1ccc(C(=O)Nc2nnc(-c3ccco3)o2)cc1	MCF10A rereplic inconclusive, KB-3-1 cytotox inconclusive, KB-V1 MDR tox inconclusive, SW480 rerep 13µM
O=C(CCNC(=O)c1ccc(Br)cc1)Nc1ccccc1N1CCCCC1	MCF10A rereplic inconclusive, IL-1B inflam inh -80
O=C(NCc1ccc2c(c1)CCN2C(=O)c1ccc(F)cc1)c1ccc(Br)o1	KB-3-1 cytotox inconclusive, KB-V1 MDR tox 2.59µM (no result: MCF10A rereplic, IL-1B inflam inh, SW480 rerep)
CCc1ccc(NC(=O)CCS(=O)(=O)c2ccc3c(c2)oc(=O)n3C)cc1	none (no result: MCF10A rereplic, IL-1B inflam inh, SW480 rerep)
COc1ccc(C(CC(=O)c2ccc(C)cc2)Sc2ccccc2N)cc1 (stereo not drawn)	none (no result: MCF10A rereplic, SW480 rerep)
CCn1c(=O)n(CC)c2cc(N3CCCC3)c(NC(=O)c3ccccc3OC)cc21	IL-1B inflam inh -52.7
CCC(CC)C(C(=O)NCc1ccccc1)N1CCN(CCN2CCOCC2)CC1 (stereo not drawn)	none (no result: MCF10A rereplic, SW480 rerep)
CCc1nc2c(OCc3cccc(Cl)c3)cccn2c1N(C)C(=O)Nc1ccccc1OC	none (no result: MCF10A rereplic, SW480 rerep)
Cc1ccc(NS(=O)(=O)c2cc(C(=O)Nc3cccc(N(C)S(C)(=O)=O)c3)ccc2C)c(C)c1	KB-V1 MDR tox 16µM
COc1ccc(-c2sc3ccccc3c2-c2ccc(OCCN(C)C)cc2)cc1	MCF10A rereplic inconclusive, KB-3-1 cytotox inconclusive, KB-V1 MDR tox inconclusive, SW480 rerep inconclusive
CC(C)C[C@@H](CO)N1CCN(Cc2cccc(C#N)c2)CCC1=O	none
Cn1cc([N+](=O)[O-])c(C(=O)Nc2ccn(C34CC5CC(CC(C5)C3)C4)n2)n1	MCF10A rereplic inconclusive, KB-3-1 cytotox 4.61µM, KB-V1 MDR tox 14.6µM, SW480 rerep inconclusive

Compound activity as filed in PubChem.
